Compound activity (PubChem BioAssay)
Marburg entry inh = inhibitors of Marburg virus binding or cell entry. Marburg virus pseudotyped entry inhibition, cell reporter. AID 540276. hit rate 1.8% among 300,000. Potency, µM (top dose mostly 37.8 µM), for the others: top-dose activity change, negative = inhibition, most hits filed as inhibitors; calls by dose curve; tested in HEK293 cells; note: potency is the fitted concentration of half-maximal effect
FMDV antiviral = blocks foot and mouth disease virus; FMDV antiviral cell-based qHTS; Potency, µM (highest dose often 57.9 µM), for the others: at the highest dose activity change, negative = inhibition, most hits filed as inhibitors; hit rate 1.2% among 410,000; AID 1159524; calls by dose curve; tested in HEK293T cells; note: read-out not given here; potency is the fitted concentration of half-maximal effect; nearly all actives have a fitted effect of over 45% in size
HCV inhibitor = blocks hepatitis C virus | hit rate 3.4% among 340,000 | Potency, µM (doses to about 41.8 µM), inactives show at the top dose activity change, negative = inhibition, usual class: inhibitors | Huh7.5.1 HCVcc-Cre infection, luciferase reporter, 44 h; note: potency is the fitted concentration of half-maximal effect
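Luciferase read-out (15 sec integration) after a 15 min room-temperature substrate step quantifies HCVcc-Cre infection. Cells, 1,000 per well, had compound added 4 h post-plating, then virus at ~0.5 moi, and were cultured 44 h.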
HCMV inh = human cytomegalovirus inhibition | HFF cells, HCMV-luciferase reporter, 72 h; active compounds read low | activity change, negative = inhibition, % at 57.5 µM | hit rate 4.5% among 410,000; in the data active = activity change below about -60%; inconclusive = no clear call, values can overlap the other calls; inactive = above about -39%
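Human foreskin fibroblasts infected with luciferase-reporter HCMV at MOI 1 PFU/cell, compounds at two doses. Luciferase measured 72 h post infection; normalized to buffer-only basal and Salinomycin (10uM) controls.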
LASV entry inh = blocks Lassa virus binding to or entry into cells | Lassa virus pseudotype entry inhibition, cell reporter | Potency, µM (doses to about 37.9 µM), for inactives: top-dose activity change, negative = inhibition, usual class: inhibitors | hit rate 1.2% among 300,000 | AID 540256; calls by dose curve; tested in HEK293 cells; note: potency is the fitted concentration of half-maximal effect; nearly all actives have a fitted effect of over 50% in size
FBPA Giardia inh = Giardia lamblia aldolase inhibition; A8B2U2; purified Giardia FBPA; Potency, µM (top dose mostly 59.6 µM), for the others: at the top dose activity, negative = inhibition, usual class: inhibitors; hit rate 0.71% among 290,000; AID 2451; note: potency is the fitted concentration of half-maximal effect; nearly all actives have a fitted effect of over 55% in size
Target sequence (A8B2U2 whole entry, looked up): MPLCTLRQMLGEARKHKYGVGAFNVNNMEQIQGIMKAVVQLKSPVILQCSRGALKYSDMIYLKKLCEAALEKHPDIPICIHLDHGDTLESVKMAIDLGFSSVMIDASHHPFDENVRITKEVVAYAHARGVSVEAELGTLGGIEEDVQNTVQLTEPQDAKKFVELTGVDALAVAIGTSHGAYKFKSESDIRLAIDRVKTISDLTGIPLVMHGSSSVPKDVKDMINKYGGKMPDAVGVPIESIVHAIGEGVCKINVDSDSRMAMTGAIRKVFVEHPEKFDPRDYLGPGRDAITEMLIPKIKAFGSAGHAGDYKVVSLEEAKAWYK
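40 nM FBPA preincubated 10 min at RT with compound (up to 57.5 uM final), then substrate plus GAPDH/TPI/NAD/arsenate coupling and diaphorase/resazurin added. Fluorescence read after 20 min at RT, 525/598 nm.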
* hit, by the source's call; ? = inconclusive; / = not tested or not shown; [ ] = another dose, or the depositor's remark. Only some compounds are listed: those with a hit (about 8.3% of all), similar ones and a draw of the others. Unless noted, calls come from the whole dose curve; as a rule, active = well fitted curve in the direction sought with a large enough effect; inconclusive = small, poorly fitted or top-dose-only effect, or another doubt; inactive = no such curve, though single readings can be large; an effect the other way counts as inactive or inconclusive. % is set by controls: 0 for no effect and ±100 for the full control effect.

SMILES	Marburg entry inh	FMDV antiviral	HCV inhibitor	HCMV inh	LASV entry inh	FBPA Giardia inh
CC(C)(C)c1ccc(-n2ncc3c2CCCC3NC(=O)CCn2cncn2)cc1 (centres undefined)	-13%	-13%	1%	-68*	7%	/
O=C1[C@H]2[C@H]3[C@H](O)[C@H](O)C/C(=N/OCc4ccccc4)[C@@H]3CC[C@@H]2C(=O)N1C1CCCCC1	-14%[14.2 µM]	/	/	/	/	-1%[12.9 µM]
CCOC(=O)C1(CCc2ccccc2)CCN(Cc2ccc3c(c2)OCCO3)CC1	?	?	?	-77*	?	-5%
CCOC(=O)[C@]12Cc3cc(Cl)ccc3[C@H]1N(C(C)C)C(=O)c1ccccc12	/	10µM*	/	-99*	/	/
Cc1cc(C)cc(Cn2c3ccc(NC(=O)NCCc4cccs4)cc3c(=O)n2C)c1	/	57%	/	8	/	/
CCOc1ccc(CNC(=O)c2cc3c(s2)-c2ccccc2OC3)cc1	12%[46.1 µM]	17%	/	-11	/	/
Cc1cc(NC(=O)NC(=O)c2ccc(F)cc2F)n[nH]1	?	-20%	16%	25	16µM*	-3%
Fc1ccc(N2CCN(c3ncnc4c3nc3n4CCCC3)CC2)cc1	3%[46.1 µM]	1.8µM*	/	-27	5%[46.1 µM]	/
COc1ccc(CNCC(O)COc2cccc3c2OC(C)(C)C3)cc1 (centres undefined)	?	-30%	?	-64*	?	1%
O/C(=C\c1ccc2ccccc2n1)c1ccncc1	/	-6%	-21%	-101*	/	/
COC(=O)c1ccc(CN2C(=O)[C@@]3(CC(C)=CC[C@@H](C)O3)c3ccccc32)cc1	-29%[14.2 µM]	/	/	/	/	/
CCn1cc2nc(SCc3cc(C)ccc3C)n(CCc3ccccc3)c(=O)c2n1	/	0%	/	-86*	4µM*	/
CCOc1ccc(CN(C)c2nc(-c3cccnc3)nc3ccccc23)cc1OC	?	25µM*	?	-18	/	-4%
C[C@@H]1CN([C@H](C)CO)C(=O)c2cc(Br)cnc2O[C@H]1CN(C)Cc1ccccc1F	/	/	/	-7	/	/
C=C1CCC2C(C)(C)[C@H](O)CC[C@@]2(C)[C@@H]1COc1cc(=O)oc2ccccc12 (some centres undefined)	?	?	-8%	/	?	-4%
COc1ccc(NC(=O)c2cnc(SCC(=O)Nc3nc4ccc(C)cc4s3)n(C)c2=O)cc1	/	36%	/	4	2%[46.1 µM]	/
COc1ccccc1NC(=O)CSCC(=O)N1c2ccccc2CCc2ccccc21	?	-24%	25µM*	-28	-14%	-1%
CN(C)S(=O)(=O)c1cccc(C(=O)NCC2CCCCC2)c1	8%[46.1 µM]	22%	-13%	-78*	-19%	-9%
COc1cccc(Oc2ccc(N)cn2)c1	26%	14%	?	11	13%	25%
C=CCOC(=O)N[C@H](C(C(=O)OC)=C(C)NCc1ccccc1)c1ccc(Br)cc1	7%[14.2 µM]	/	/	/	/	/
O=C(CN1N=C(C(F)(F)F)CC1(O)c1ccc([N+](=O)[O-])cc1)c1ccccc1 (centres undefined)	-8%	-5%	-9%	10	4%	7%
CCOc1ccc(Nc2c(S(=O)(=O)c3ccc(Cl)cc3)cnc3ccc(OC)cc23)cc1	-1%[46.1 µM]	-19%	/	?	/	/
COc1ccc(CNc2ccnc(-c3c(C)noc3C)n2)c(OC)c1	/	-27%	/	/	/	-12%
CN1/C(=N\O)c2cccc3cccc1c23	-4%	-11%	-27%	-60*	-16%	8.9µM*
c1coc(CNc2c3c(nc4ccccc24)CCC3)c1	?	?	?	-69*	-2%	3%
SMILES	Marburg entry inh	FMDV antiviral	HCV inhibitor	HCMV inh	LASV entry inh	FBPA Giardia inh
O=c1cc2c(nn1Cc1c(Cl)cccc1Cl)-c1ccccc1CC2	?	-25%	25µM*	-24	0%	-1%
COc1cc(OC)c(OC)cc1CN1CCCC(n2cc(C(=O)N3CCCCC3)nn2)C1 (centres undefined)	/	-6%	/	/	/	/
Cc1ccccc1Cn1c(C)nc2ccccc21	?	?	5.6µM*	-87*	?	-14%
COc1ccc(N=C2NN=C(c3c(C)[nH]c4ccccc34)CS2)cc1	11µM*	-16%	?	?	?	-19%
COC(=O)C1=C(C)N(C)C(=O)NC1c1cc2c(cc1Br)OCO2 (centres undefined)	/	-19%	5%	-8	/	-5%
CC(=O)N1c2ccccc2Oc2cc3ccccc3cc21	?	19%	12%	16	?	7%
COC(=O)[C@H]1[C@H](CO)[C@H]2Cn3c(cccc3=O)[C@@H]1N2C(=O)c1ccccn1	/	/	/	-22	/	/
O=C(COC(=O)c1c2c(nc3ccccc13)/C(=C/c1cccc([N+](=O)[O-])c1)CCC2)NC1CCS(=O)(=O)C1 (centres undefined)	?	?	3.5µM*	-35	?	-7%
Cc1ccc2nc(NC(=O)c3cccc(-c4cc5ccccc5oc4=O)c3)sc2c1	?	/	8.9µM*	-89*	?	-1%
O=C(Nc1ccc2ccccc2c1)C(c1ccccc1)C1CCCC1 (centres undefined)	?	-26%	?	?	2.6µM*	0%
OC(CNCc1ccco1)COc1ccccc1 (centres undefined)	?	4%	1%	-1	-1%	4%
CC1CCN(C(=O)c2c(NC(=O)c3ccccc3F)sc3c2CCC(C(C)(C)C)C3)CC1 (centres undefined)	-1%[46.1 µM]	-3%	/	-9	3%[46.1 µM]	/
NS(=O)(=O)c1ccc(CCNCc2ccccc2OCc2ccc(F)cc2)cc1	?	?	?	-67*	?	-8%
Cc1ccc(C)c(S(=O)(=O)c2cn(Cc3ccccc3)c3cc(N4CCCC4)c(F)cc3c2=O)c1	/	23%	/	19	-2%[46.1 µM]	/
CCCCn1nc(NC(=O)c2cccc(Cl)c2)c2cc3cccc(C)c3nc21	0%[46.1 µM]	-18%	/	-37	27%[46.1 µM]	/
COCCN1C(=NCCc2cccnc2)NC(c2ccccc2)C(C(=O)OC)=C1C (centres undefined)	54%[14.2 µM]	/	/	/	-21%[14.3 µM]	/
CCCCCCCN=CC1=C(O)CC(c2ccccc2)CC1=O (centres undefined)	2%	-7%	29%	-29	-7%	2%
CCn1c(=O)cc(SCC(=O)N2CCC(C)CC2)c2ccccc21	?	-10%	?	57	10%	1%
Fc1ccc(CCNC(=S)Nc2ccc(F)c(Cl)c2)cc1	4%[46.1 µM]	-29%	?	-66*	?	0%
COc1cc(C=C2CCCC(=Cc3ccc(OCC4CO4)c(OC)c3)C2=O)ccc1OCC1CO1 (centres undefined)	/	11µM*	/	-68*	/	/
